Sampled rows, rich in hits. Any-hit rate of the full collection: about 3.9%.
aSyn 5UTR inh – MLPCN primary screen, SNCA 5' untranslated region. inhibition, % (tested at 7.5 µM). 0.82% of 300,000 active. alpha-synuclein 5'UTR reporter, inhibitor activity; in the data active = inhibition above about 60%;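 also: H4 neuroglioblastoma cells stably carrying SNCA 5'UTR luciferase fusion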
HIF-2a block – HIF-2a reporter inhibitors, primary screen, luminescence, 786-0 RCC cells | 786-0 RCC cells HIF-2a reporter, luciferase luminescence, overnight | inhibition, % at 18.8 µM | 0.72% of 360,000 active;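 active = inhibition of the luminescence signal of 40% or more relative to plate controls, in a single-dose primary screen at 18.75 µM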
C8 TRAIL sens – viability loss with TRAIL in NB7+C8 cells, primary screen, TRAIL sensitizer project, cell-based, ATPlite luminescence; inhibition (viability loss, TRAIL sensitization), % at 10 µM; 1% of 360,000 active;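 active = compounds causing at least 50% loss of cell viability in the single-dose screen, relative to plate controls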
TROY signal inh – inhibitors of TROY-driven NF-kB signaling, primary screen, Q293 LMP1-TROYcd cells, NF-kB luciferase, uHTS. 0.98% of 360,000 active. Q293 LMP1-TROYcd NF-kB luciferase reporter, 4 h. inhibition, % at 10 µM. AID 1347056, 2019;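 active = compounds whose plate-normalised and pattern-corrected inhibition of the luciferase reporter signal at the single screening dose is 50% or more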
HSP90 refold inh – HSP90 inhibitors, primary screen, cell lysate, luminescence. Heat shock protein HSP 90 (rabbit reticulocyte lysate; luciferase refolding). AID 1789, 2009. 0.91% of 290,000 active. inhibition, % at 5.6 µM. Rabbit reticulocyte lysate, luciferase refolding luminescence, 3 h;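 active = inhibition above the screen-wide mean plus 3 SD, computed separately per campaign, cut at about 16% in these data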;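 also: inhibitors lower the luminescence because luciferase stays unfolded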
TWEAK Fn14 block – inhibitors of TWEAK-Fn14 signaling, primary screen, luciferase reporter cells, uHTS | TWEAK-stimulated Fn14 reporter cells, luciferase luminescence, 8 h | inhibition, % at 10 µM | 2% of 360,000 active | AID 1159606, 2016; in the data active = inhibition above about 50%
A number is an active result; – = inactive; · = not tested or not shown.

SMILES | aSyn 5UTR inh | HIF-2a block | C8 TRAIL sens | TROY signal inh | HSP90 refold inh | TWEAK Fn14 block
O=C(Cn1c(=O)oc2cc(S(=O)(=O)N3CCCC3)ccc21)Nc1ccccn1 | · | – | – | – | · | –
CC(C)=C1C2CCC1C(C(=O)Nc1sc(C)c(-c3ccc(C(C)C)cc3)c1C(N)=O)C2C(=O)O (stereo not drawn) | – | – | – | 51.3 | – | –
N#Cc1nc(Cl)c(Cl)c(NN)c1Cl | – | – | – | 61.9 | – | –
CCOc1ccc(CN(C)C(=O)[C@H](Cc2ccccc2)NC(=O)OCc2ccccc2)cc1OC | – | – | 50.6 | – | – | –
CCN1C(=O)[C@H]2[C@H]3CN=C(SCC(=O)c4ccccc4)N3[C@@](C)(C(=O)OC)[C@H]2C1=O | · | – | – | – | · | –
CN(C)c1ccc(/C=N\NC(=O)c2csnn2)cc1 | – | – | – | – | – | 71
CC(C)c1ccc(NC(=S)Nc2ccc3cn[nH]c3c2)cc1 | – | – | – | 53 | – | –
C(=C\c1ccccc1)/CN1CCN(C(c2cccc3ccccc23)c2nnnn2C2CCCC2)CC1 (stereo not drawn) | · | – | – | – | · | –
Cc1ccccc1NCC(=O)N/N=C/C(Br)=C/c1ccccc1 | – | – | – | – | – | 57.7
CCNC(=O)C1CCCN(C(=O)Cc2ccc3ccccc3c2)CC1 (stereo not drawn) | · | – | – | – | · | –
COc1ccc(C(=O)C(CN2CCCC2)c2ccccc2)cc1 (stereo not drawn) | – | – | – | – | – | –
CC(C)N1C(=O)NC2NC(=O)N(C(C)C)C21 (stereo not drawn) | · | – | – | – | · | –
CCCS(=O)(=O)NC(=O)C1(C)CCCN(C(=O)CSc2ccccc2)C1 (stereo not drawn) | · | – | – | – | · | –
CCNC(=O)C1(C)CCCN(Cc2ccc(Oc3ccccc3)cc2)C1 (stereo not drawn) | · | – | – | – | · | –
CC(=O)Nc1ccc(S(=O)(=O)NC2=NCN(c3ccc([N+](=O)[O-])cc3)CN2)cc1 | – | – | – | – | – | –
COC(=O)C1=C(C)N(Cc2ccccc2)C(=NCc2ccccc2)N[C@H]1c1cccc(C(F)(F)F)c1 | · | – | 77.9 | – | · | –
CCn1c(C)cc(C(=O)COC(=O)CNC(=O)c2ccco2)c1C | · | – | – | – | · | –
N#Cc1c(NC(=O)c2ccccc2Cl)n(Cc2ccccc2)c2nc3ccccc3nc12 | · | – | – | 65.2 | – | 86.2
COC(=O)c1cccc(NS(=O)(=O)c2cccs2)c1C | – | – | – | – | – | –
O=c1[nH]c(/C=C/c2ccccc2Cl)nc2ccccc12 | – | – | 64.1 | – | – | –
N#C/C(=C/c1ccc(Sc2nc3ccccc3[nH]2)o1)c1cccc(F)c1 | – | – | – | 55 | – | –
Cc1ccc(-n2nc3c(=O)n(CCCC(=O)NCc4ccc(Cl)cc4)nc(C)c3c2C)cc1 | 62.2 | – | – | – | – | –
COc1cc2c3nnc(-c4ccc(F)cc4)c-3cn(Cc3ccc(C)cc3)c2cc1OC | – | – | 84 | – | – | –
Cc1ccc(C(C)C)c(OCC(=O)NNC(=O)Cc2ccc(S(=O)(=O)N3CCOCC3)s2)c1 | · | – | – | – | · | –
CCc1cc2c(=O)nc3n(c2s1)Cc1ccccc1/C3=C(/O)c1ccccc1Cl | – | – | – | – | – | –
SMILES | aSyn 5UTR inh | HIF-2a block | C8 TRAIL sens | TROY signal inh | HSP90 refold inh | TWEAK Fn14 block
CCOc1ccc(CN(C)CC(=O)Nc2cc(C)c(C)cc2[N+](=O)[O-])cc1 | – | – | – | 67.4 | – | –
Cc1ccc(C)c(N2CCN(C(=O)c3cc4c(C)nc5ccccc5c4o3)CC2)c1 | – | – | – | 52 | – | –
CCOc1ccc(Cl)cc1-c1cc(C(=O)NC2CCCCC2)[nH]n1 | · | – | – | – | · | –
COc1ccc(CNC(=O)C2(C)Cc3c(-c4cccc(NC(C)=O)c4)ccnc3O2)cc1OC (stereo not drawn) | · | – | – | – | · | –
Cc1ccc(NC(=O)CN(C)C(=O)c2cc(-c3cccs3)nn2-c2ccccc2)cc1 | · | – | – | – | · | –
CCOC(=O)C1CCCN(c2ccc(NC(=O)c3snc4c(=O)[nH]c(C)nc34)cc2)C1 (stereo not drawn) | – | – | – | 51 | – | –
Fc1c(F)c(C(F)(F)F)c(F)c(F)c1N/N=C\c1cccs1 | – | – | – | – | – | 60.3
CS(=O)(=O)N(CCc1ccccc1)CC(=O)N1CCN(c2ccccc2F)CC1 | – | – | – | – | – | 84
COc1ccc(C/C(N)=N/n2cnnc2)cc1Cl | – | – | – | – | – | –
COc1cccc(C(=O)NCC(=O)OCC(=O)Nc2ncc(Cl)cc2Cl)c1 | – | – | – | – | – | 87.9

High-throughput results (PubChem BioAssay)
